Screen size: about 290,000 compounds; about 11,000 (3.8%) were called active.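 The calls were made as follows: active = mean replicate inhibition above about 79%, with every replicate also reaching it (limit read from the data); inconclusive = only one of the two criteria met; inactive = mean below limit and not every replicate reaching it.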 The list comes from a sample in which actives are over-represented; it also holds similar structures and randomly drawn compounds.
Molecular target: FAD-linked sulfhydryl oxidase ALR (Homo sapiens) (UniProt P55789)
Sequence (P55789 whole entry, looked up): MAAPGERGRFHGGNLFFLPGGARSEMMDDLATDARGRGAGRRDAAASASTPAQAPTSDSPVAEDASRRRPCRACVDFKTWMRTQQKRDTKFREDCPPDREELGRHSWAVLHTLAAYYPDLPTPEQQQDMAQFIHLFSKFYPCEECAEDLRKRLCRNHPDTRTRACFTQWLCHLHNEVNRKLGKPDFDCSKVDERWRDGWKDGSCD
Assay: inhibitors of human ALR sulfhydryl oxidase, primary screen, biochemical, H2O2 detection, HRP-luminol luminescence, single point (AID 485317)
Conditions: purified ALR, DTT oxidation, hits give high values, concentration not given here

Row | Compound | inhibition
1 | COc1ccc(Cn2c(=S)[nH]c3cc(C(=O)NCCCN4CCOCC4)ccc3c2=O)cc1 | 7.86% (inactive)
2 | C=CC[C@@H](CC(=O)N[C@H](CO)Cc1ccccc1)C(=O)N[C@H](C)COC(=O)[C@@H](CC=C)Cc1ccc(F)cc1 | 2.31% (inactive)
3 | CN(C)c1ccc(NC(=O)CN2C3CCCC2CC(NC(=O)c2ccccc2)C3)cc1 (configuration not stated) | 99.7% (active)
4 | COc1cc(N=Cc2c(O)c3ccccc3oc2=O)c(OC)cc1Cl | -4.24% (inactive)
5 | Cc1ccc(NC(=O)C(C)Sc2nnc(C3CC3)n2C2CC2)cc1S(=O)(=O)N1CCOCC1 (configuration not stated) | 96.1% (active)
6 | CN(C)C(=O)N=NC(=O)N(C)C | -21.7% (inactive)
7 | O=C(OCC(=O)N1CCN(c2ccccc2)CC1)c1ccc([N+](=O)[O-])s1 | -44.6% (inactive)
8 | C=CCNC(=S)NNc1ncnc2sc3c(c12)CC(C)(C)OC3 | 98.8% (active)
9 | CCCC(=O)N1CCc2[nH]c3ccccc3c2C1 | -30.4% (inactive)
10 | CCn1c(COc2ccccc2)nnc1SCC(=O)Nc1ccc2c(c1)OCCO2 | -3.91% (inactive)
11 | Cc1ccc(OCC(=O)N2CCN(S(=O)(=O)c3ccc(Cl)s3)CC2)cc1C | -2.26% (inactive)
12 | O=C1N[C@@H](c2ccccc2)COC(=O)[C@H](Cc2ccc(F)cc2)C/C=C\C[C@@H]1CC(=O)N(CCO)Cc1ccccc1 | -1.44% (inactive)
13 | CCN1CCN(c2ccc(S(=O)(=O)N3CCCCC3)cc2NC(=O)c2cccc(NC(C)=O)c2)CC1 | -18.1% (inactive)
14 | O=C1CN(C(=O)COC(=O)/C=C/c2ccc(F)cc2)c2ccccc2N1 | -2.48% (inactive)
15 | O=C(CN1C(=O)C2C3CCC(C3)C2C1=O)Oc1ccc2ccccc2c1 (configuration not stated) | -1.46% (inactive)
16 | COc1ccc(OCCNC(=O)c2cc(C3CC3)nc3c2cnn3C(C)C)cc1 | -7.42% (inactive)
17 | CC1CCCN(C(=O)c2cc(-c3ccco3)nc3ccccc23)C1 (configuration not stated) | 6.96% (inactive)
18 | Cc1ccccc1-c1n[nH]c(=S)n1C | 93.4% (active)
19 | CCOc1cc(/C=N/NC(=O)c2cc(-c3ccccc3)nc3ccccc23)ccc1O | 12.6% (inactive)
20 | O=C(NCc1ccccc1)c1onc(CSc2ccncc2)c1C(=O)NCc1ccccc1 | -5.05% (inactive)
21 | CN1/C(=C\C(=O)c2cccnc2Cl)C(C)(C)c2ccccc21 | -13.8% (inactive)
22 | O=C(Cn1nnc(-c2ccccc2)n1)NC(=O)NC1CCCC1 | -9.99% (inactive)
23 | O=C(/C=C/c1ccc(F)cc1)NCCNC(=O)/C=C/c1ccc(F)cc1 | -1.46% (inactive)

Row | Compound | inhibition
24 | COc1ccc([C@H]2CC(=O)C=C(c3ccc(CO)cc3)C2)cc1 | -0.829% (inactive)
25 | CN(C)C(=O)c1ccc(NC(=O)COC(=O)c2cc3c(s2)CCCCC3)cc1 | -2.4% (inactive)
26 | COc1ccccc1C(=O)N1CCN=C1SCc1cccnc1 | 96.4% (active)
27 | CCOc1ccc(NC(=O)CSc2nc3c(c(=O)n2-c2ccccc2OC)SCC3)cc1 | 93.4% (active)
28 | CN(C)S(=O)(=O)c1cccc(NC(=O)COc2ccc3ccccc3c2)c1 | -11.4% (inactive)
29 | CC(OC(=O)CCCc1c[nH]c2ccccc12)C(=O)Nc1ccc(S(N)(=O)=O)cc1 (configuration not stated) | 81.6% (active)
30 | Nc1nc(SCC(=O)Nc2ccc(Cl)cc2C(F)(F)F)n[nH]1 | 0.457% (inactive)
31 | CN(C(=O)c1cccc(NC(=O)Cc2ccc([N+](=O)[O-])cc2)c1)C1CCC1 | -1.83% (inactive)
32 | OCc1ccc(-c2ccccc2)c(-c2ccccc2)c1 | -3.81% (inactive)
33 | COc1ccc2nc3n(c(=O)c2c1)-c1ccc(Cl)cc1C(=O)NC3Cc1ccccc1 (configuration not stated) | -0.323% (inactive)
34 | O=C(O)c1cccc(S(=O)(=O)Nc2ccc(O)cc2Sc2nc3ccccc3s2)c1 | 98.9% (active)
35 | Cc1cccc(-c2oc3ccc(-c4ccc5c(c4)OCO5)cc3c2C#Cc2cncn2C)c1 | -9.37% (inactive)
36 | Nc1nnc(SCC(=O)Nc2ccc3nc(SCC(=O)Nc4ccccc4)sc3c2)s1 | -42% (inactive)
37 | CC(OC(=O)CCCOc1ccccc1)C(=O)Nc1ccc(Cl)cn1 (configuration not stated) | -0.655% (inactive)
38 | O=C(NCC1CC1)c1onc(CSc2ccccc2)c1C(=O)NCC1CC1 | -11.1% (inactive)
39 | COc1ccccc1C(=O)Nc1ccccc1C(=O)Nc1ccccc1 | 4.88% (inactive)
40 | COc1cc(N)c(Cl)cc1C(=O)OCC(=O)c1ccc2c(c1)NC(=O)CO2 | 1.9% (inactive)
41 | O=C(O)c1n[nH]nc1-c1ccccc1 | -0.621% (inactive)
42 | Cc1ccc(Sc2cc(C(=O)c3ccccc3C(=O)O)ccc2[N+](=O)[O-])cc1 | 97.5% (active)
43 | COc1ccc(C(CNC(=O)c2ccc(S(=O)(=O)Nc3ccccc3C)cc2)N2CCOCC2)cc1 (configuration not stated) | 1.74% (inactive)
44 | COc1ccc(-c2csc(Nc3ccc(O)cc3)n2)cc1 | 74.3% (inactive)
45 | O=C(c1n[nH]c2c1CCC2)N1CCCC(Nc2cccc(F)c2)C1 (configuration not stated) | 99.1% (active)
46 | CC1(C)CC(=O)C=C(c2ccc3ncccc3c2)C1 | -1.35% (inactive)

Row | Compound | inhibition
47 | CC1(c2nnc(Cc3ccccc3)o2)CC(c2ccccc2F)=NO1 (configuration not stated) | 1.62% (inactive)
48 | Cc1noc(C)c1NC(=O)Nc1cccc2c1O[C@H](CN(C)S(=O)(=O)c1c(C)noc1C)[C@@H](C)CN([C@H](C)CO)C2=O | 1.87% (inactive)
49 | COC(=O)[C@]1(CC(C)C)N[C@H](c2ccc(SC3CCCCC3)cc2)[C@@H]2C(=O)N(C)C(=O)[C@@H]21 | -4.22% (inactive)
50 | Oc1ccccc1C1=NN(c2ccccc2)C(c2ccccc2)C1 (configuration not stated) | 47.4% (inactive)
51 | Cc1cccc(N2CC(C(=O)Nc3ccccc3N3CCCC3)CC2=O)c1C (configuration not stated) | 98.4% (active)
52 | CC(C)c1ccc(NC(=O)COC(=O)c2ccc(CN3CCCC3=O)cc2)cc1 | -43.2% (inactive)
53 | O=C(CCCCCNC(=O)c1ccccc1)N/N=C/c1ccccc1 | 35.5% (inactive)
54 | COc1ccc(C(=O)N2CCC(C(=O)Nc3ccc(C)cc3)CC2)cc1 | -30.7% (inactive)
55 | COC(=O)c1ccc(SCc2ccccc2)nc1 | -2.47% (inactive)
56 | COc1cc(C=NNC(=O)c2cccnc2)ccc1OC(=O)c1ccccc1F | 20.1% (inactive)
57 | CCCc1nc2c(c(=O)c3ccccc3n2C)c(=O)n1-c1cc(C)cc(C)c1 | 9.11% (inactive)
58 | O=C(Nc1cc(S(=O)(=O)Nc2ccc(Cl)cc2)ccc1O)c1ccc(F)cc1F | -4.12% (inactive)
59 | COc1cc(/C=N\NC(=O)CNC(=O)c2cccc([N+](=O)[O-])c2)ccc1O | 98.6% (active)
60 | O=C(CSc1ccccc1)Nc1cccc(S(=O)(=O)N2CCOCC2)c1 | -1.29% (inactive)
61 | Cc1cc(-c2n[nH]c(=S)n2-c2ccc(C)c(C)c2)no1 | 96% (active)
62 | O=C(c1cc(-c2ccc(Cl)cc2)on1)N1CCN(c2ccccc2)CC1 | 4.35% (inactive)
63 | COc1ccc(C(=O)O)cc1S(=O)(=O)NCc1cccnc1 | -5.82% (inactive)
64 | CC(C)COc1ccc(C(=O)NNC(=O)CCC(=O)c2cccs2)cc1 | -17.3% (inactive)
65 | O=C(Nc1cccc2c1CCCC2)c1ccc(F)cc1 | -21.6% (inactive)
66 | COc1ccc(-c2nnc(SC(=O)N3c4ccccc4Sc4ccccc43)o2)cc1 | 94.9% (active)
67 | COc1ccc2[nH]c(C(=O)N3CCN(C)CC3)c(C)c2c1 | -19.3% (inactive)
68 | O=C(Cn1nc(Cc2cccnc2)c2ccccc2c1=O)NCC1COc2ccccc2O1 (configuration not stated) | -6% (inactive)
69 | COc1ccc(-c2onc3ccc(C(C)=O)cc23)cc1 | -6.5% (inactive)

Row | Compound | inhibition
70 | O=S(=O)(NCCCc1ccccc1)c1ccc(Br)cc1 | 2.4% (inactive)
71 | Cc1cc2nnc(SCC(=O)N3CCN(c4ccccc4)CC3)n2c(N)n1 | 98% (active)
72 | O=C(Nc1cccc(F)c1)NC1CCCCCCC1 | 43.5% (inactive)
73 | CCCCn1c(N)c(N(CCC(C)C)C(=O)CC2OC(=O)c3ccccc32)c(=O)[nH]c1=O (configuration not stated) | -12.6% (inactive)
74 | O=C(CCNC(=O)c1ccccc1)NN=Cc1ccc(Br)o1 | -2.22% (inactive)
75 | COCCNC(=O)c1ccc(-n2c(SCc3cccnc3)nc3ccccc3c2=O)cc1 | -2.07% (inactive)
76 | COc1ccc(NS(=O)(=O)c2ccc(NC(C)=O)cc2)cc1OC | -18.8% (inactive)
77 | Cc1cccc(NC(=O)COC(=O)CCc2ccccc2)c1C | -8.62% (inactive)
78 | O=C(CSc1nc2ccccc2c(=O)n1Cc1ccc(F)cc1)NCC1CCCO1 (configuration not stated) | -7.08% (inactive)
79 | Cc1cccc(C(C)C)c1NC(=O)COC(=O)C1CC(=O)N(Cc2ccccc2)C1 (configuration not stated) | -1.43% (inactive)
80 | Cc1onc(-c2ccccc2Cl)c1C(=O)N(Cc1ccc(N(C)C)cc1)C(C)C | 9.74% (inactive)
81 | COc1ccccc1N1CCN(CC(=O)Nc2ccnn2C2CCCC2)CC1 | 21.7% (inactive)
82 | Cc1ccccc1NC(=O)Cc1nc(COC(=O)c2cccnc2Cl)cs1 | 31.8% (inactive)
83 | CC(C)(C)OC(=O)Nc1ccc([C@@H](NC(=O)OC(C)(C)C)C(=O)OC(C)(C)C)cc1 | 2.09% (inactive)
84 | Cc1cc(Nc2ccccc2)n(C(=O)c2ccc(N)cc2)n1 | 28.5% (inactive)
85 | CCCc1cc(=O)[nH]c(SCC(=O)c2cc(C)n(CCC)c2C)n1 | 96% (active)
86 | O=[N+]([O-])c1ccccc1Nc1ccc(O)cc1 | 99.6% (active)
87 | CC(C)c1ccc(Nc2nnc(SCC(=O)c3nnc(-c4ccccc4)o3)s2)cc1 | 98.1% (active)
88 | c1ccc(-c2cc(-c3ccccc3)[nH]n2)cc1 | -15.4% (inactive)
89 | O=C(Nc1cccc(S(=O)(=O)N2CCCCC2)c1)c1cncc(Br)c1 | -4.78% (inactive)
90 | Cc1cc(C(=O)COC(=O)CNC(=O)c2ccc(F)cc2)c(C)n1Cc1ccco1 | -2.4% (inactive)
91 | Cc1cccc(N2C(=O)SC(N(CC(=O)O)c3cccc(C)c3)C2=O)c1 (configuration not stated) | 98.6% (active)
92 | Cc1ccc(NNC(=O)c2cccs2)cc1Cl | 2.62% (inactive)
